# From PubChem BioAssay (NCI)
# This is part of a sample that, as a whole, favours compounds with a hit. Of some 79,000 tested, about 15% had one in any assay. Calls of active or inactive are those of the source. No stated cut-off is given here; in the data, active means growth inhibition above about 70%; inactive means the rest.
# Experiment: NCI Yeast Anticancer Drug Screen. Data for the rad50 strain (AID 155);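 further: 0% = growth of vehicle-only cultures of the same strain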
# Conditions: S. cerevisiae rad50 strain growth inhibition; at 50.0 µM; active compounds read high
# Outline: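 DNA repair mutant yeast, compound exposure, growth read-out; inhibition is taken relative to vehicle.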
row,SMILES,growth inhibition
1,O=C(O)/C=C/C(=O)Nc1cccc2ccccc12,6.35% (inactive)
2,CCCCCN=C(C)C(C)=NCCCCC,93.3% (active)
3,Oc1ccc(N=Nc2ccccc2)c(O)c1.Oc1ccc(N=Nc2ccccc2)c(O)c1.[Cu],98.1% (active)
4,NNc1c(Cl)cc(Cl)cc1Cl,98.2% (active)
5,C=C1C[C@H](O)[C@H]2C(C[Se]c3ccccc3)C(=O)O[C@@H]2[C@H]2[C@H](C)C(O)C[C@@H]12 (stereo not given in full),43.6% (inactive)
6,O=C(CBr)Oc1ccc(-c2cccc(Br)c2)cc1,99.7% (active)
7,CCCCC1=NCCc2c1cc1c([nH]c3ccccc31)c2C,9.2% (inactive)
8,CCOC(=O)NC(=S)Nc1ccsc1,15.6% (inactive)
9,CCCCCCCCCCCCCCCCNC(C)c1ccccc1 (stereo not given),98.1% (active)
10,Cc1ccc(C2(O)CC(c3ccc([N+](=O)[O-])o3)=NN2C(=O)COc2ccc(Cl)cc2)cc1 (stereo not given),6.1% (inactive)
11,CCOC(=O)/C(C#N)=C/c1ccccc1Br,50% (inactive)
12,CCCCCCCCCCCCCCCCNCCCCCCCC(=O)O,75% (active)
13,CC[N+]1(C)CCC(O)(c2ccc(Cl)c(Cl)c2)C(C(=O)c2ccc(Cl)c(Cl)c2)C1 (stereo not given),99.4% (active)
14,CC(=O)Nc1nnc(-c2coc3ccccc3c2=O)s1,50.9% (inactive)
15,CCC(C)(C)NCCCCCNc1cc(OC)cc2cccnc12,76.2% (active)
16,CSC(=Nc1ccccc1)/N=C(\SCc1ccccc1)N(C)C,99.3% (active)
17,N=Cc1cc([N+](=O)[O-])ccc1O,96.8% (active)
18,CCCCCCCC(=O)/C=C/c1ccc(C)cc1,56.8% (inactive)
19,Cc1ccc(S(=O)(=O)N/N=C2/CC[C@H](C(C)(C)C)C[C@@H]2C)cc1,86.2% (active)
20,Nc1ccc2c(c1)CCc1ccccc1-2,83.3% (active)

row,SMILES,growth inhibition
1,CN(C)CCC(=O)[C@@]1(O)CC[C@H]2[C@@H]3CC=C4C[C@@H](O)CC[C@]4(C)[C@H]3CC[C@@]21C,44.1% (inactive)
2,CC(=O)OC1COC(N2C(=O)C(=O)c3cc(Br)ccc32)C(OC(C)=O)C1OC(C)=O (stereo not given),50.7% (inactive)
3,Cc1ccc(N2CCN(c3c(N)cncc3Br)CC2)cc1,94% (active)
4,O=C(O)c1ccccc1SC(Sc1ccccc1C(=O)O)c1cccc(Cl)c1,88% (active)
5,CC[N+](C)(CC)CCC(=O)/C=C/c1ccccc1,87.5% (active)
6,COc1ccc(C(C)c2cc3c(cc2OC/C(C)=N/NC(N)=O)OCO3)cc1 (stereo not given),74.4% (active)
7,CN=C(N)N/N=C(\C)c1ccc2c(c1)Cc1cc(Cl)ccc1-2,98.8% (active)
8,CCCCCCCCN/N=C(/C)CCCCCO,-14.2% (inactive)
9,O=[N+]([O-])c1cccc2c(O)cccc12,59% (inactive)
10,O=C1C(=O)c2ccccc2C(O)=C1Sc1ccccc1,95.2% (active)
11,CC(=O)N(O)c1ccc2c(c1)Cc1cc(F)ccc1-2,97% (active)
12,CC12CCC(=O)C=C1CCC1C2CCC2(C)C(c3cnc[nH]3)CCC12 (stereo not given),77% (active)
13,O=C1OC(C2OC(=O)C(=O)C2C(=O)c2ccc(Cl)c(Cl)c2)C(C(=O)c2ccc(Cl)c(Cl)c2)C1=O (stereo not given),94.5% (active)
14,CC/C(C)=C1\CCC(CN2CCOCC2)C1=O (stereo not given),79% (active)
15,COc1ccc(C2CC(=O)CC(=O)C2)cc1,65.2% (inactive)
16,Cc1ccc(O)c(C(c2ccc([N+](=O)[O-])cc2)c2cc(C)ccc2O)c1,91.2% (active)
17,O=C1OS(=O)(=O)c2cc3c(cc21)C1C(C2C3C3(Cl)C(Cl)=C(Cl)C2(Cl)C3(Cl)Cl)C2(Cl)C(Cl)=C(Cl)C1(Cl)C2(Cl)Cl (stereo not given),83.9% (active)
18,CCOC(=O)C1SC(=S)N(C)C1=O (stereo not given),99.2% (active)
19,O=C(c1ccc(Cl)c([N+](=O)[O-])c1)c1ccc(Cl)c([N+](=O)[O-])c1,59% (inactive)
20,Cc1cc[c]([Sn]([Cl])([O][Sn]([Cl])([c]2ccc(C)cc2)[c]2ccc(C)cc2)[c]2ccc(C)cc2)cc1,84.7% (active)
